A selection: hits, their analogues and other compounds. The true share with any hit is near 3.5%.
TEAD-YAP inh: TEAD-YAP interaction inhibition. 640,000 compounds, 1.4% hits. HEK-TIYL cells, TEAD-Gal4/YAP UAS-luciferase luminescence. inhibition, % at 9.12 µM. AID 1259422; in the data active = inhibition above about 32%;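 note: 0% = median of test compound wells and 100% = reference inhibitor wells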
FBW7 activator: activators of human E3 ligase FBW7; 650,000 compounds, 0.13% hits; Q969H0; AlphaScreen FBW7–phospho-cyclin E peptide binding, activator screen; normalized activity (activation), % at 26.1 µM; AID 1259310; in the data active = normalized activity above about 1.9%;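 note: purified mutant Fbw7 with reduced substrate affinity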
GPR151 activ: activates the human receptor GPR151; PathHunter beta-arrestin GPR151 cells, luminescence; AID 1508602; 650,000 compounds, 1% hits; activation, % at 11.2 µM; Q8TDV0; in the data active = activation above about 4.9%;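 note: 0% = median of compound wells and 100% = cells with positive control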
Target sequence (Q8TDV0 whole entry, looked up): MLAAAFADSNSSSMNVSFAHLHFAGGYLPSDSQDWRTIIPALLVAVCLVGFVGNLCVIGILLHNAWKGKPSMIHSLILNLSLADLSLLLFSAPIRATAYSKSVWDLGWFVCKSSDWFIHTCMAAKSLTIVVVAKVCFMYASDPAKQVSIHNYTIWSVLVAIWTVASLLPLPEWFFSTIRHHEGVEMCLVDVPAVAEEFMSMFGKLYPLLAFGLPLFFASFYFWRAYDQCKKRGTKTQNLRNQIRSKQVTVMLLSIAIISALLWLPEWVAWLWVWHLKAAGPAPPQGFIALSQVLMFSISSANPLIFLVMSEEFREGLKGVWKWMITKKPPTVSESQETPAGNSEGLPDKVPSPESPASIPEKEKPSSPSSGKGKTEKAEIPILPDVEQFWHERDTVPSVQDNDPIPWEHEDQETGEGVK
MITF primary: inhibitors of human MITF. inhibition, % at 2.6 µM. 650,000 compounds, 0.91% hits. AlphaScreen MITF homodimerization, bead proximity signal; in the data active = inhibition above about 50%;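 note: 0% = vehicle wells with protein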
GPR151 conf act: human GPR151 activation, confirmation screen; shares compounds with GPR151 activ; GPR151 PathHunter beta-arrestin cells, luminescence, 90 min; % of EA-reagent control over plate median; activation, % at 11.2 µM; 6,700 tested, under 10 active;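 active = mean percent activation across replicates above the confirmation screen cutoff of 4.91%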
GPR119 ag: GPR119 activation, counter-screen for GPR151 activators; 6,700 compounds, 0.3% hits; activation, % at 11.2 µM; shares compounds with GPR151 activ; GPR119 PathHunter beta-arrestin cells, luminescence, 90 min; 0 = compound-well median, 100 = enzyme-acceptor control;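 active = mean percent activation in the counterscreen above 29.09%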;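 note: counterscreen on off-target GPR119 to flag nonselective hits from the GPR151 activator screen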
Active calls of the source: *; ! = a repeat was not active.

How did CC(=O)c1c(C)nnn1-c1nonc1C do in these assays?
TEAD-YAP inh: 7.7; FBW7 activator: 0.5; GPR151 activ: 5.1*; MITF primary: 14.8; GPR151 conf act: 0.9; GPR119 ag: -3.9

Results for CCN(CC)c1nc(Nc2ccc3c(c2)OCO3)nc(Nc2nccc3ccccc23)n1 ?
TEAD-YAP inh: -23.9; FBW7 activator: 0.5; GPR151 activ: -1.7; MITF primary: 2.2

Results for COc1ccc(-c2noc(N3CCCC(C(=O)N(C)c4cc(C)ccc4C)C3)n2)cc1 (centres undefined) ?
TEAD-YAP inh: 8.2; FBW7 activator: 0.0; GPR151 activ: 1.0; MITF primary: 3.5

How did Cc1ccc(C)c(N(CC(=O)NC(C(C)C)C(C)C)S(C)(=O)=O)c1 do in these assays?
TEAD-YAP inh: 2.0; FBW7 activator: -0.1; GPR151 activ: 5.9*; MITF primary: 1.1; GPR151 conf act: -0.5; GPR119 ag: 3.3

How did O=C(Nc1ncnc2c1ncn2CCO)c1ccccc1 do in these assays?
TEAD-YAP inh: -1.2; FBW7 activator: 0.0; GPR151 activ: -0.6; MITF primary: -11.2

Results for O=C(NNC(=O)C1CCCCC1)c1cnccn1 ?
TEAD-YAP inh: -2.7; FBW7 activator: -0.5; GPR151 activ: -0.4; MITF primary: 13.0

What do the screens show for `O=C(O)[C@H]1/C(=C/CO)O[C@@H]2CC(=O)N21`?
TEAD-YAP inh: -7.0; FBW7 activator: 0.0; GPR151 activ: 4.9*!; MITF primary: -1.2; GPR151 conf act: 0.4; GPR119 ag: 2.9

How did O=C(N[C@@H](Cc1ccccc1)C(=O)O)c1ccc(Cl)cc1Cl do in these assays?
TEAD-YAP inh: 0.8; FBW7 activator: 0.1; GPR151 activ: 5.0*; MITF primary: 11.3; GPR151 conf act: 0.0; GPR119 ag: 1.9

Results for CCn1ccnc1CN(C)Cc1c(C(=O)N2CCCCCCC2)nc2sccn12 ?
TEAD-YAP inh: 6.0; FBW7 activator: -0.2; GPR151 activ: -0.5; MITF primary: 3.0

Results for Nc1nc(SCc2nc(-c3ccccc3)no2)[nH]c(=O)c1-c1ccccc1 ?
TEAD-YAP inh: 1.5; FBW7 activator: -0.1; GPR151 activ: 6.0*; MITF primary: -1.8; GPR151 conf act: -1.7; GPR119 ag: -16.4

Results for CCOC(=O)c1c(NC(C)=O)sc2c(OC(=O)CCl)c(Br)ccc12 ?
TEAD-YAP inh: 5.6; FBW7 activator: -0.3; GPR151 activ: -0.1; MITF primary: -5.5

What do the screens show for `c1nc(NCc2ccc(CN3CCOCC3)cc2)c2c3c(sc2n1)CCC3`?
TEAD-YAP inh: 32.5*; FBW7 activator: 0.1; GPR151 activ: 6.3*; MITF primary: -0.7; GPR151 conf act: 0.8; GPR119 ag: -6.0

Results for O=C(Nc1ccc(F)cc1)Nc1nnc(SCc2ccccc2)s1 ?
TEAD-YAP inh: 6.7; FBW7 activator: -0.1; GPR151 activ: 5.0*; MITF primary: 9.3; GPR151 conf act: 0.1; GPR119 ag: 18.6

How did O=C(COc1ccccc1)NCCc1nnc2n1CCN(Cc1ccccn1)CC2 do in these assays?
TEAD-YAP inh: -6.1; FBW7 activator: -0.2; GPR151 activ: -0.2; MITF primary: 13.9

How did O=C1CC2(CCN(C(=O)c3cc([N+](=O)[O-])ccc3Cl)CC2)Oc2ccccc21 do in these assays?
TEAD-YAP inh: -2.6; FBW7 activator: -0.1; GPR151 activ: 0.1; MITF primary: 18.6

What do the screens show for `O=C(CSc1nc2ccccc2s1)NCc1ccco1`?
TEAD-YAP inh: -3.7; FBW7 activator: 0.0; GPR151 activ: 6.1*; MITF primary: 1.8; GPR151 conf act: 0.5; GPR119 ag: 5.1

Results for Cc1ccc(NC(=O)NC23CC4CC(CC(C4)C2)C3)cc1NC(=O)NC12CC3CC(CC(C3)C1)C2 ?
TEAD-YAP inh: -0.3; FBW7 activator: 0.0; GPR151 activ: -0.1; MITF primary: 0.9

What do the screens show for `CC1=C(C(=O)Nc2ccc(F)cc2)C(c2ccc(N(C)C)cc2)C2=C(CC(C)(C)CC2=O)N1` (centres undefined)?
TEAD-YAP inh: -33.8; FBW7 activator: 0.0; GPR151 activ: 5.6*; MITF primary: 14.5; GPR151 conf act: -0.1; GPR119 ag: 4.1
